# Results from PMC7862700, “An all-to-all approach to the identification of sequence-specific readers for epigenetic DNA modifications on cytosine”.
# Key:
# Assay in all cases: DAPPL (digital affinity profiling via proximity ligation, sequencing); 10 mM Tris-HCl pH 7.5, 50 mM NaCl, 1 mM DTT, 4% glycerol, room temperature, 30 min; GST-TFs on glutathione beads, 16-mer random dsDNA library, 0.1% formaldehyde crosslink after washing; high values mean tight binding
# Settings in all cases: protein: recombinant; tags: N-terminal GST; dsDNA, one strand shown
# ELK1 = molecular target: T1, ELK1 (Homo sapiens, UniProt P19419 1-428)
# T1 sequence: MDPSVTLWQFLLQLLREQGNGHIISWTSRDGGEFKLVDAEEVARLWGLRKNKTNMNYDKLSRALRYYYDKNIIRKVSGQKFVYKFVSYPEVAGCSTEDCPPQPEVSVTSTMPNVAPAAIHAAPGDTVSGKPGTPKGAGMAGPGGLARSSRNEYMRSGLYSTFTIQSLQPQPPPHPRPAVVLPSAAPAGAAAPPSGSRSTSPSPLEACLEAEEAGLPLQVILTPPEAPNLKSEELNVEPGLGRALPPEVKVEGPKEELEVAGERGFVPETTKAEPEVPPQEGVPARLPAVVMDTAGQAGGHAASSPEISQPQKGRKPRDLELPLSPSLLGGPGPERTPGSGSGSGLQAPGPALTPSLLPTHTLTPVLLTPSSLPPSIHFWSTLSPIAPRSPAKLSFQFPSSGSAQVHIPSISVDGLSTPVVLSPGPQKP
# In short: (§1)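 Binding signal is defined as a hexamer's read frequency for one factor over its frequency for the tag-only sample. To obtain reads, GST-fused human transcription factors were expressed in yeast, captured on glutathione beads, barcoded with DNA and pooled with that sample. Pools met 200 nmole of a 16-mer random double-stranded DNA library in Tris/NaCl/DTT/glycerol buffer for 30 min at room temperature before washing, 0.1% formaldehyde crosslinking, proximity ligation (BsaI/T4 ligase, 1 h, 37 °C), PCR and Illumina NextSeq500 sequencing.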
# GABPA = molecular target: T2, GABPA (Homo sapiens, UniProt Q06546 1-454)
# T2 sequence: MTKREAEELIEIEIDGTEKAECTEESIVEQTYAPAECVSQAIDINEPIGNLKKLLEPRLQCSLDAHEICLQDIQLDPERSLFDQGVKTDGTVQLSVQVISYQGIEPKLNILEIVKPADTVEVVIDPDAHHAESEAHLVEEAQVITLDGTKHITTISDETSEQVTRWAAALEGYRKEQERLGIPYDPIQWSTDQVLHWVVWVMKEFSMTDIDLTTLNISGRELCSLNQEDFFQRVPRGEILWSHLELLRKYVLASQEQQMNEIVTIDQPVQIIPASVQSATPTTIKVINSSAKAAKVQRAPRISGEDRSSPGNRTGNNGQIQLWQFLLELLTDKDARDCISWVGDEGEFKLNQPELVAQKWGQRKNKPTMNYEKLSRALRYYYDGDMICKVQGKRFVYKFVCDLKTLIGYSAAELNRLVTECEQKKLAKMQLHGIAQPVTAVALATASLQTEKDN
# In short: as §1
# ERG = molecular target: T3, ERG (Homo sapiens, UniProt P11308 1-479)
# T3 sequence: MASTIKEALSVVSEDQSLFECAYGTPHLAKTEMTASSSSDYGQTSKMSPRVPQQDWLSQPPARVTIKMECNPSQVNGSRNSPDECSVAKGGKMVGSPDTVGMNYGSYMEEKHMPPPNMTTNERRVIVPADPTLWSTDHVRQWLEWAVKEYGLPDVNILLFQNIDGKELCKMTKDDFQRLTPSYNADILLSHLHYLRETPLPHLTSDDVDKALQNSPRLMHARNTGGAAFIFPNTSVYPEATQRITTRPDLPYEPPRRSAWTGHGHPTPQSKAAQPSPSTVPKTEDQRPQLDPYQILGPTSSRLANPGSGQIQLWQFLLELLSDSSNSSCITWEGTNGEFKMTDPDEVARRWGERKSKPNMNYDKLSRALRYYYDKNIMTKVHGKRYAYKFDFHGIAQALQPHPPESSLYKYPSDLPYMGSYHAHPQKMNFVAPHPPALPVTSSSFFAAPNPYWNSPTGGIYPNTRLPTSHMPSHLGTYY
# In short: as §1
# ELF1 = ELF1 (Homo sapiens, UniProt P32519 1-619)
# In short: as §1
# ELK3 = molecular target: T4, ELK3 (Homo sapiens, UniProt P41970 1-407)
# T4 sequence: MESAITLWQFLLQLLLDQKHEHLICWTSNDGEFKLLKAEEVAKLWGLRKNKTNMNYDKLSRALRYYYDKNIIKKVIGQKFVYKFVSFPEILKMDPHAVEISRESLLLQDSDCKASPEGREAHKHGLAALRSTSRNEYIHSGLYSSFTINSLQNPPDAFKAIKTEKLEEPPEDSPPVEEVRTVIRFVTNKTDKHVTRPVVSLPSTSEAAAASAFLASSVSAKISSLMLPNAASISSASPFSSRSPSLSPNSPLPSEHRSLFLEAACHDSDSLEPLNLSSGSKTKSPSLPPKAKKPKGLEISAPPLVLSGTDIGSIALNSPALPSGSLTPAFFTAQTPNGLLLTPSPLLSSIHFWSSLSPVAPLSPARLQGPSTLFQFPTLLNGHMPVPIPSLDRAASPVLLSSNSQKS
# In short: as §1
# SPIC = molecular target: T5, SPIC (Homo sapiens, UniProt Q8N5J4 1-248)
# T5 sequence: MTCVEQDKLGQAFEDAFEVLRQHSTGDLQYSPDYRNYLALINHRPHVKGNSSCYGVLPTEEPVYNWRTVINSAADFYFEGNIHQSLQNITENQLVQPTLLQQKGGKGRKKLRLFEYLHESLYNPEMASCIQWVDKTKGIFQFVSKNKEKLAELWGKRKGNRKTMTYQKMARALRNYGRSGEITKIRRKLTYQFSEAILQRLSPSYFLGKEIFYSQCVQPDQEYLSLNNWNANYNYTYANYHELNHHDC
# In short: as §1
# ELK4 = molecular target: T6, ELK4 (Homo sapiens, UniProt P28324-2 1-405)
# T6 sequence: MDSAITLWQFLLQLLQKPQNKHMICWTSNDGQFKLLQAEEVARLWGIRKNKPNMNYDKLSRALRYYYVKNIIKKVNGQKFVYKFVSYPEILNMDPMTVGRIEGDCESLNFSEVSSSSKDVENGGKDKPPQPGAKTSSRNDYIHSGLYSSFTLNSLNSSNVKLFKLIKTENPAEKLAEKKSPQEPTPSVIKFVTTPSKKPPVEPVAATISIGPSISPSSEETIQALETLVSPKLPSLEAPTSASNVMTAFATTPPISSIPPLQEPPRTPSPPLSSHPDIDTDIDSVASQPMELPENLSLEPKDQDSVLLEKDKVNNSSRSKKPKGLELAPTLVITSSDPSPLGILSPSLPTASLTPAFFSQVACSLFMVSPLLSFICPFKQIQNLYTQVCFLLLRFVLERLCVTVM
# In short: as §1
# ERF = molecular target: T7, ERF (Homo sapiens, UniProt P50548 1-548)
# T7 sequence: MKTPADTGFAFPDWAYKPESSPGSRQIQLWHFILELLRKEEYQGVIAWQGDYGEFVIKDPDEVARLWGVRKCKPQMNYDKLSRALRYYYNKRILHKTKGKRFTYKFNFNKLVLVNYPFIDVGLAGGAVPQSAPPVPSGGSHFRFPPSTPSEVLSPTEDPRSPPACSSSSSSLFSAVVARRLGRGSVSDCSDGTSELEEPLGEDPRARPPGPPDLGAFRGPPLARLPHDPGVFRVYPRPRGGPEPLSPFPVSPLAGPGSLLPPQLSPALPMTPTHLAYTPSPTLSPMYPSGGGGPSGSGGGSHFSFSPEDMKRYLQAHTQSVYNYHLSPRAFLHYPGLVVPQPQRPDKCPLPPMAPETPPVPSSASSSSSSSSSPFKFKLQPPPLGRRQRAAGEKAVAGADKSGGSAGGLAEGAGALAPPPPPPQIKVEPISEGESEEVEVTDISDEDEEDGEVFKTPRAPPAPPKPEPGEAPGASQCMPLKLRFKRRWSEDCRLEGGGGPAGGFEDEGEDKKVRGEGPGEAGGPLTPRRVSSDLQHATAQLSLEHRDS
# In short: as §1
# ETV3L = molecular target: T8, ETV3L (Homo sapiens, UniProt Q6ZN32 1-361)
# T8 sequence: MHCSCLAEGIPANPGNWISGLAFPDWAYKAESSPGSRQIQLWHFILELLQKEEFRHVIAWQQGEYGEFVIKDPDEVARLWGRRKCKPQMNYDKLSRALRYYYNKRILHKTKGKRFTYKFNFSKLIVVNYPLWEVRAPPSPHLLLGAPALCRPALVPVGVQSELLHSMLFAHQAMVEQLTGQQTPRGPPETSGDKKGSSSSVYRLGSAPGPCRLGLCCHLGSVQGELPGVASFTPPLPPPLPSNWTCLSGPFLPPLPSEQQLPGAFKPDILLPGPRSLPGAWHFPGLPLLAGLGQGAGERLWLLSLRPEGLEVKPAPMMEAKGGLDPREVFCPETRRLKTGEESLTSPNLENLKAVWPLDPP
# In short: as §1
# ETS2 = molecular target: T9, ETS2 (Homo sapiens, UniProt P15036 1-469)
# T9 sequence: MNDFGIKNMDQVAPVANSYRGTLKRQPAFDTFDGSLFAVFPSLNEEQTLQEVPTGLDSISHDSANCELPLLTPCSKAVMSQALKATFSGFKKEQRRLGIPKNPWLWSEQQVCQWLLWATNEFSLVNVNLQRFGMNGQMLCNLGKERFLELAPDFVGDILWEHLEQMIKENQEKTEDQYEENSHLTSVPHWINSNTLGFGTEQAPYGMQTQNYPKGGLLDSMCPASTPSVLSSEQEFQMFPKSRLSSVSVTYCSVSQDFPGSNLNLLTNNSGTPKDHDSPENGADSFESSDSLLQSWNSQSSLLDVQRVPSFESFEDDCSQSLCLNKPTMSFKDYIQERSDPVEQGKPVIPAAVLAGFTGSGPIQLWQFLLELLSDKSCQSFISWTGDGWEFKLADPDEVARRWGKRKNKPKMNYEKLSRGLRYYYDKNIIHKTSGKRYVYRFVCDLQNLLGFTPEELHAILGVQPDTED
# In short: as §1
# ETV3 = molecular target: T10, ETV3 (Homo sapiens, UniProt P41162-2 1-143)
# T10 sequence: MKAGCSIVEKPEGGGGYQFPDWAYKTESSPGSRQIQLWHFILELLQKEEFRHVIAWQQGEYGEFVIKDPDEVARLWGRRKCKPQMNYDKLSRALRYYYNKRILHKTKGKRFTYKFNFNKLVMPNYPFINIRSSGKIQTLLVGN
# In short: as §1
# ETV6 = ETV6 (Homo sapiens, UniProt P41212 1-452)
# In short: as §1
# Sequence of ETV6 (P41212 whole entry): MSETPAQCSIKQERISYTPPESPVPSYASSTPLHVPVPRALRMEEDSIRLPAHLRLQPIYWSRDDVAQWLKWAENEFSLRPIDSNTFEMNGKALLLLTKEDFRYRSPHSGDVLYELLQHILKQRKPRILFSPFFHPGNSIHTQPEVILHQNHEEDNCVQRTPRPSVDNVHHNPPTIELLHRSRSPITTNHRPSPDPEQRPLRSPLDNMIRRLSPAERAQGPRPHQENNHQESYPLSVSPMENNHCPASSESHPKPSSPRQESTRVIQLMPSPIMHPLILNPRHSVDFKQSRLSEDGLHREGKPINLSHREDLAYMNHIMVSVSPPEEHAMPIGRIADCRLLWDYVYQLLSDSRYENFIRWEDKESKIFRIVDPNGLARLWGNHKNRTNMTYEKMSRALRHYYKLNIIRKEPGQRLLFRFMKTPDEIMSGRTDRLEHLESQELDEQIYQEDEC
# Sequence of ELF1 (P32519 whole entry): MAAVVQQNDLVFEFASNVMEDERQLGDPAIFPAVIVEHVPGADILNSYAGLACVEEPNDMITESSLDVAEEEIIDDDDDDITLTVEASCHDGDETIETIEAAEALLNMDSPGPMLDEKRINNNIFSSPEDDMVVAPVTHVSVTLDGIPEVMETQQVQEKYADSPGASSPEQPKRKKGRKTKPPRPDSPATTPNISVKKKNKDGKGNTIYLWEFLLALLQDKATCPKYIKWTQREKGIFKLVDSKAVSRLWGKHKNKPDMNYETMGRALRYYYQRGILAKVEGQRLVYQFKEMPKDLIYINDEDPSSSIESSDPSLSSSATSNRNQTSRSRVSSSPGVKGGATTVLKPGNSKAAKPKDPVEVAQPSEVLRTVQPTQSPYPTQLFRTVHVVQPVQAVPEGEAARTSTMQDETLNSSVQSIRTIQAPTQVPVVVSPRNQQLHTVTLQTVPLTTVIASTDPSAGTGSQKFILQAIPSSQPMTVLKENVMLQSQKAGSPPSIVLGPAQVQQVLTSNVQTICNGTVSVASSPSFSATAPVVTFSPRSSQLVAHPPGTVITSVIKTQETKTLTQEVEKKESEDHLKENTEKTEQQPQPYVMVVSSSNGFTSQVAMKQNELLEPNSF
sequence,measurement,setting,value
AGTCTC,binding signal,ELK1,"1.02 fold enrichment (6-mer frequency, TF over GST control)"
same,binding signal,GABPA,"1.01 fold enrichment (6-mer frequency, TF over GST control)"
same,binding signal,ERG,"1.06 fold enrichment (6-mer frequency, TF over GST control)"
same,binding signal,ELF1,"1.05 fold enrichment (6-mer frequency, TF over GST control)"
same,binding signal,ELK3,"1.03 fold enrichment (6-mer frequency, TF over GST control)"
same,binding signal,SPIC,"1.1 fold enrichment (6-mer frequency, TF over GST control)"
same,binding signal,ELK4,"1.05 fold enrichment (6-mer frequency, TF over GST control)"
same,binding signal,ERF,"1.04 fold enrichment (6-mer frequency, TF over GST control)"
same,binding signal,ETV3L,"1.06 fold enrichment (6-mer frequency, TF over GST control)"
same,binding signal,ETS2,"1.05 fold enrichment (6-mer frequency, TF over GST control)"
same,binding signal,ETV3,"1.09 fold enrichment (6-mer frequency, TF over GST control)"
same,binding signal,ETV6,"1.04 fold enrichment (6-mer frequency, TF over GST control)"
